Among the test systems are NCI-H23 lung; NCI-H226 lung; NCI-H322M lung; HOP-62 NSCLC; NCI-H460 lung; HOP-92 NSCLC; NCI-H522 lung; A549/ATCC NSCLC; 786-0 renal; COLO 205 colon; DU-145 prostate; K-562 leukemia; MALME-3M melanoma; MDA-MB-231 breast; RXF 393 renal; SF-268 CNS; SF-295 CNS; SF-539 CNS; UACC-257 melanoma; M14 melanoma.
Experiment in all cases: NCI-60 one-dose screen, 48 h (100 = growth as untreated, 0 = no growth, -100 = all killed)
What all share (conditions): 10 µM unless noted

The panel holds about 83,000 compounds, 20% with a hit somewhere; the sample as a whole holds those more often.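 Single-dose data. Exposure time 48 hours. Values below 10 considered active.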 Unmarked numbers belong to inactive results. Calls of active or inactive are those of the source.

Turning to `O=C(NCCNC(c1ccccc1)C(NCCNC(=O)c1ccccc1)c1ccccc1)c1ccccc1` (stereo not given), the growth with NCI-H23 lung is 83.3%; with NCI-H226 lung, 100%; in the assay with NCI-H322M lung, 95.7%; in the assay on HOP-62 NSCLC it was 104%; in the assay on NCI-H460 lung, 59.6%; in the assay with HOP-92 NSCLC, 84.8%. Further, the growth in the assay with NCI-H522 lung is 69.4%; in the assay on A549/ATCC NSCLC, 106%; with 786-0 renal it was 106%; with COLO 205 colon, 106%; in the assay on DU-145 prostate it was 19.8%; in the assay with K-562 leukemia it was 81.6%. Also, the growth is 101% with MALME-3M melanoma; 98% in the assay with MDA-MB-231 breast; 72.9% in the assay with RXF 393 renal; 99.7% in the assay with SF-268 CNS; 81.8% in the assay with SF-295 CNS; 103% with SF-539 CNS. For the same molecule, the growth in the assay on UACC-257 melanoma was 96.9%; in the assay with M14 melanoma, 86.3%.

Turning to `N=C(N)c1ccc(OCCSCCOc2ccc(C(=N)N)cc2)cc1`, the growth with NCI-H23 lung is 36.2%; in the assay on NCI-H226 lung, 58.8%; in the assay with NCI-H322M lung, 78.3%; with HOP-62 NSCLC it was 72.5%; in the assay on NCI-H460 lung it was 27.1%; with HOP-92 NSCLC it was 79.2%. Besides, the growth in the assay on NCI-H522 lung was 48.5%; in the assay on A549/ATCC NSCLC, 57.4%; in the assay on 786-0 renal, 80.2%; in the assay on COLO 205 colon, 79.5%; in the assay with DU-145 prostate it was 71.7%; with K-562 leukemia, 54.3%. The growth was 52.2% in the assay with MALME-3M melanoma; 82.1% in the assay on MDA-MB-231 breast; 105% with RXF 393 renal; 74.2% with SF-268 CNS; -33.5% (active) with SF-295 CNS; 76.5% in the assay on SF-539 CNS. Moreover, the growth in the assay on UACC-257 melanoma is 76.2%; with M14 melanoma it was 75.3%.

As for `CSc1ccc2c3c(n(C[C@H](O)CO)c(=O)c2c1)-c1ccccc1C3=O`, the growth in the assay on NCI-H23 lung is 38.1%; in the assay on NCI-H226 lung, 12.8%; in the assay on NCI-H322M lung, 74.3%; in the assay with HOP-62 NSCLC, 21.5%; in the assay with NCI-H460 lung, 6.06% (active); in the assay with HOP-92 NSCLC, 106%. The growth with NCI-H522 lung was 43.7%; in the assay with A549/ATCC NSCLC, 14.5%; with 786-0 renal, 27%; with COLO 205 colon, 54.2%; in the assay with DU-145 prostate, 22%; in the assay on K-562 leukemia, 20.7%. Also, the growth is 74.4% in the assay with MALME-3M melanoma; 108% in the assay with MDA-MB-231 breast; 79.7% in the assay on RXF 393 renal; 44% in the assay on SF-268 CNS; 14.3% with SF-295 CNS; 10.3% in the assay with SF-539 CNS. Besides, the growth with UACC-257 melanoma is 85.5%; in the assay with M14 melanoma, 52.2%.

For the molecule `N#CSc1c[nH]c2ccc(/C=C/C(=O)/C=C(O)/C=C/c3ccc4[nH]cc(SC#N)c4c3)cc12`, the growth was 25.3% with NCI-H23 lung; 31.6% in the assay on NCI-H226 lung; 96.9% with NCI-H322M lung; 28.1% in the assay on HOP-62 NSCLC; 12.5% in the assay on NCI-H460 lung; -21.3% (active) in the assay on HOP-92 NSCLC. Further, the growth with NCI-H522 lung is -63.9% (active); in the assay with A549/ATCC NSCLC, 12.4%; in the assay with 786-0 renal it was 13.9%; in the assay with COLO 205 colon, -39.7% (active); with DU-145 prostate it was 29%; with K-562 leukemia, -15.2% (active). Also, the growth is 20.7% in the assay on MALME-3M melanoma; 22.8% with MDA-MB-231 breast; 9.89% (active) in the assay on RXF 393 renal; 35.5% in the assay on SF-268 CNS; 57.3% with SF-295 CNS; 13.5% with SF-539 CNS. Moreover, the growth in the assay with UACC-257 melanoma was 25.9%; with M14 melanoma, -5.11% (active).

In the case of `Nc1ncnc2c1N=C(c1ccc(Cl)cc1)CC(c1cccc(Nc3ccnc4cc(Cl)ccc34)c1)N2` (stereo not given), the growth with NCI-H23 lung is 66.8%; in the assay with NCI-H226 lung, 87.5%; in the assay with NCI-H322M lung, 84.1%; in the assay with HOP-62 NSCLC it was 70.4%; with NCI-H460 lung, 75.6%; in the assay on HOP-92 NSCLC it was 44.7%. Also, the growth in the assay on NCI-H522 lung was 93.8%; in the assay with A549/ATCC NSCLC, 84.5%; with 786-0 renal, 67.5%; in the assay on COLO 205 colon, 66.2%; in the assay with DU-145 prostate, 83.2%; in the assay with K-562 leukemia it was -0.992% (active). Further, the growth is 84.8% in the assay with MALME-3M melanoma; 63.5% with MDA-MB-231 breast; 34.1% with RXF 393 renal; 53.4% in the assay on SF-268 CNS; 67% with SF-295 CNS; 76% with SF-539 CNS. Also, the growth in the assay with UACC-257 melanoma was 105%; in the assay on M14 melanoma it was 64.8%.

`CC(C)c1ccc2c(c1)CC[C@H]1[C@](C)(C(=O)OCC#CCN3CCCC3)CCC[C@]21C`: the growth in the assay with NCI-H23 lung is 61.3%; in the assay on NCI-H226 lung, 81.8%; in the assay with NCI-H322M lung, 93.8%; with HOP-62 NSCLC, 94.1%; with NCI-H460 lung, 96.9%; with HOP-92 NSCLC it was 65.2%. Further, the growth is 85.8% with NCI-H522 lung; 75% with A549/ATCC NSCLC; 84.1% in the assay on 786-0 renal; 44.7% in the assay on COLO 205 colon; 89.3% in the assay with DU-145 prostate; 39.8% with K-562 leukemia. The growth was 70.8% in the assay on MALME-3M melanoma; 100% in the assay on MDA-MB-231 breast; 74% in the assay on RXF 393 renal; 89.1% with SF-268 CNS; 97.5% in the assay with SF-295 CNS; 77.8% with SF-539 CNS. For the same molecule, the growth in the assay with UACC-257 melanoma and in the assay on M14 melanoma was 82.4% each time.

In the case of `O=C1/C(=C/c2ccc(Cl)cc2)CN(C(=O)C(Cl)Cl)C/C1=C\c1ccc(Cl)cc1`, the growth with NCI-H23 lung is -69.2% (active); in the assay with NCI-H226 lung, -24.4% (active); in the assay on NCI-H322M lung, -70.9% (active); in the assay with HOP-62 NSCLC, -61.5% (active); in the assay with NCI-H460 lung, -64.9% (active); with HOP-92 NSCLC it was -59.9% (active). The growth with NCI-H522 lung was -60.3% (active); in the assay with A549/ATCC NSCLC it was -21.2% (active); with 786-0 renal it was -80.2% (active); with COLO 205 colon, -68.5% (active); in the assay with DU-145 prostate it was -89.7% (active); with K-562 leukemia it was -3.91% (active). Also, the growth in the assay with MALME-3M melanoma was -65% (active); in the assay with MDA-MB-231 breast, -23.9% (active); in the assay on RXF 393 renal it was -88.2% (active); with SF-268 CNS, -74.9% (active); in the assay on SF-295 CNS, -86.7% (active); in the assay with SF-539 CNS, -96.3% (active). Moreover, the growth with UACC-257 melanoma was -42.3% (active); with M14 melanoma, -68.7% (active).

On to `CS(=O)/C(C#N)=C\C=C\c1cccc(Cl)c1` (stereo not given), for which the growth in the assay on NCI-H23 lung was -7.77% (active); in the assay on NCI-H226 lung, 36.1%; in the assay with NCI-H322M lung, 24.1%; in the assay with HOP-62 NSCLC, 17.1%; in the assay on NCI-H460 lung it was 3.71% (active); in the assay on HOP-92 NSCLC, -5.77% (active). Further, the growth in the assay with NCI-H522 lung is -9.88% (active); in the assay on A549/ATCC NSCLC, 20%; in the assay with 786-0 renal, 19.2%; in the assay on COLO 205 colon, -22% (active); in the assay with DU-145 prostate, 23.1%; in the assay with K-562 leukemia it was 10.3%. Besides, the growth was 34.7% in the assay on MALME-3M melanoma; 40.6% in the assay on MDA-MB-231 breast; 49.5% in the assay on RXF 393 renal; 17.2% in the assay with SF-268 CNS; 32.5% in the assay with SF-295 CNS; 17.7% in the assay on SF-539 CNS. Further, the growth with UACC-257 melanoma is 31.9%; in the assay with M14 melanoma, -3.44% (active).

Source of the values: PubChem BioAssay (NCI).
